Cycloheximide cs: Cycloheximide Counterscreen for Small Molecule Inhibitors of Shiga Toxin. cell reporter, cycloheximide protein synthesis inhibition counterscreen. max response, %. actives 12% (n = 300,000). AID 2314, 2010; in the data active = max response mostly above about 13%, no sharp cut-off; inactive = mostly below about 14%; note: read at 38.3 µM for the half of the compounds with a filed dose; 0% is about no effect
Sm TGR inh: qHTS Assay for the Inhibitors of Schistosoma Mansoni Peroxiredoxins | Schistosoma mansoni thioredoxin glutathione reductase (TGR), Q962Y6 | purified TGR, DTNB reduction, TNB absorbance 405 nm | Potency, µM (top dose mostly 114 µM), without a hit: at the top dose activity change, negative = inhibition, hits mostly inhibitors | actives 3% (n = 360,000) | AID 485364, 2010; note: potency is the fitted concentration of half-maximal effect; % is set by controls: 0 for no effect and ±100 for the full control effect; nearly all actives have a fitted effect of over 60% in size
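TGR 20 nM + NADPH 100 uM (dispensed conc.), cpd preinc 15 min RT; start with NADPH (500 uM addition) then DTNB (15 mM addition). Kinetic TNB absorbance, 405 nm filter. Four-parameter Hill fit across titration.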
Shiga inhibitor: A qHTS for Small Molecule Inhibitors of Shiga Toxin | Vero cells, Shiga toxin protein synthesis inhibition reporter | inhibition, % at 38.7 µM | actives 9.2% (n = 290,000) | AID 2315, 2010; in the data active = inhibition mostly above about 28%, no sharp cut-off; inactive = mostly below about 43%; note: 0% is about no effect
Pf growth 96h: Primary qHTS for delayed death inhibitors of the malarial parasite plastid, 96 hour incubation; P. falciparum luciferase reporter growth, 96 h; Potency, µM (highest dose often 28.7 µM), for the others: at the highest dose activity change, negative = inhibition, hits mostly inhibitors; actives 6.9% (n = 320,000); note: potency is the fitted concentration of half-maximal effect; % is set by controls: 0 for no effect and ±100 for the full control effect
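Readout is luminescence from an integrated firefly luciferase in P. falciparum. Red cells, 2% hematocrit and 0.05% parasitemia final, were cultured with compound through two parasite generations (96 hours) at 37 C, 5% CO2.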
Pf growth 48h: Primary qHTS for delayed death inhibitors of the malarial parasite plastid, 48 hour incubation | actives 5.9% (n = 310,000) | P. falciparum luciferase growth in erythrocytes, 48 h | Potency, µM (top dose mostly 28.7 µM), without a hit: top-dose activity change, negative = inhibition, hits mostly inhibitors; note: potency is the fitted concentration of half-maximal effect; % is set by controls: 0 for no effect and ±100 for the full control effect
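Firefly luciferase activity from engineered P. falciparum reports growth; inhibitors lower the luminescent signal. Cultures contained 2% hematocrit erythrocytes at 0.1% final parasitemia.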
NS1 inh: qHTS Assay for Inhibitors of Influenza NS1 Protein Function; AID 2326, 2010; Potency, µM (doses to about 46.1 µM), for the others: top-dose activity, positive = more growth; actives 0.4% (n = 270,000); calls by dose curve; note: potency is the fitted concentration of half-maximal effect; actives are rising curves; nearly all actives have a fitted effect of over 50% in size
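In this qHTS, NS1 from influenza A is expressed in budding yeast, where it slows growth. Cells are switched from glucose to 2% galactose medium (pH 6.0, -URA), treated with compound, and growth recovery is read at OD600.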
An asterisk follows results filed as active; i = inactive; ? = inconclusive; . = not tested or not shown; [ ] = another dose, or the depositor's remark. This is a sample that favours compounds with a hit; in the whole collection about 21% have one here. Unless noted, calls come from the whole dose curve; as a rule, active = well fitted curve in the direction sought with a large enough effect; inconclusive = small, poorly fitted or top-dose-only effect, or another doubt; inactive = no such curve, though single readings can be large; an effect the other way counts as inactive or inconclusive.

SMILES	Cycloheximide cs	Sm TGR inh	Shiga inhibitor	Pf growth 96h	Pf growth 48h	NS1 inh
O=C(CSc1nnc(NC2CCCCC2)s1)Nc1ccc2c(c1)C(=O)c1ccccc1C2=O	42.3*	.	65.6*	-26.1%	-50.6%	-0.7%
COC(=O)c1sc2nc(C)nc(SCC(=O)Nc3sccc3C(N)=O)c2c1C	.	-4.3%	.	24.6%	?	.
CCn1c(SCC#N)nc2ccccc2c1=O	1.1	3.6%	-7.7	18.4%	-6.8%	-3.5%
Cc1ccc(-c2csc(NC(=O)c3ccc(-c4ccccc4)cc3)n2)o1	48.3*	10µM*	96.0*	?	?	8.5%
Cc1ccc(S(=O)(=O)N2CCN(Cc3noc(CCC(=O)N4CCCCC4)n3)CC2)c(C)c1	.	-15.3%	.	.	.	.
Cc1ccc(NC(=O)c2c(C(F)(F)F)nn(C)c2SCc2ccc(Cl)cc2)cc1C	22.1*	4.2%	46.0*	?	?	14.0%
CCOc1ccccc1CNC(=O)C1CCN(S(=O)(=O)c2ccc3c(ccn3C)c2)CC1	.	2.1%	.	.	.	.
COc1ccc(/C(N)=N/OC(=O)Cc2ccc(C)cc2)cc1	30.1*	1.4%	50.1*	-9.1%	53.8%	-7.9%
C#CCn1cc(Cl)cc(C(=O)Nc2ccccc2)c1=O	17.3*	-3.6%	2.5	0.0%	25.1%	-6.7%
Cc1c(OC(C)C(=O)O)ccc2c3c(c(=O)oc12)CCCC3 (configuration not stated)	-3.2	-12.2%	-10.9	10.4µM*	-1.5%	9.0%
CCCCOC(=O)c1[nH]c2c(c1C)C(=O)CC(c1cc(OC)c(OC)c(OC)c1)C2 (configuration not stated)	-2.8	3.2%	1.2	-21.3%	2.94µM*	-7.6%
COC(=O)C1=C[C@@H](C(=O)OC)[C@@H]2C3=C(C(=O)C2(C)C)[C@H](c2ccccc2)[C@@H]2C(=O)N(c4ccccc4)C(=O)[C@@H]2[C@@H]3C1	-3.1	.	-9.0	.	.	.
COc1ccc2cc(CCNC(=O)c3cc4ccccc4o3)c(=O)[nH]c2c1	-2.4	-34.6%	36.2	1.47µM*	37.0%	-0.8%
COc1cccc(CN2CC(C(=O)NCCCc3ccc(C)cc3)CCC2=O)c1 (configuration not stated)	19.5*	-8.5%	48.4	34.2%	-6.5%	-1.6%
COc1ccc(C2=NN(CC(=O)NCc3ccco3)C(=O)CC2)cc1	3.2	-18.5%	17.9	33.3%	10.2%	4.5%
COC(=O)C1=C(C)N(c2ccc(OC)c(OC)c2)C(=O)/C1=C\c1ccco1	6.2	15.8µM*	-19.3	7.3%	?	6.1%
Cc1ccc(Cl)cc1N1CCN(C(=O)c2ccc3c(c2)N(Cc2ccccc2F)C(=O)c2ccccc2S3(=O)=O)CC1	.	8.7%	.	.	.	.
O=C(c1ccc(CS(=O)(=O)c2ccc(Br)cc2)o1)N1CCOCC1	0.4	44.7µM*	6.7	?	.	-4.9%
COc1ccccc1N1CCN(C(=O)c2cc(-c3cccs3)on2)CC1	6.9	6.9%	22.8	2.9%	-11.3%	6.1%
COc1ccc(C(=O)NOCc2ccccc2)cc1	.	4.5%	.	102.5%	59.4%	.
COC(=O)C(=O)Nc1cccc2cccnc12	-1.0	.	-7.9	.	.	.
CC1(C)Cc2c(sc(NC(=O)c3ccc(S(=O)(=O)N4CCCCCC4)cc3)c2C#N)C(C)(C)N1	1.5	0.0%	-11.1	-20.2%	?	15.9%
O=c1c(S(=O)(=O)c2ccccc2)cn(Cc2ccc(F)cc2)c2cc(N3CCOCC3)c(F)cc12	.	18.6%	.	.	.	.
COc1ccc(C(=O)NCc2ccccc2)cc1Br	-1.2	-2.9%	-8.0	?	10.5%	2.6%
Cc1ccc(Cn2cnc3c(cnn3C(C)(C)C)c2=O)cc1	9.4	0.4%	19.7	-20.2%	55.7%	.
SMILES	Cycloheximide cs	Sm TGR inh	Shiga inhibitor	Pf growth 96h	Pf growth 48h	NS1 inh
CCOC(=O)c1ccc(-c2nnc(-c3ccc(Cl)cc3Cl)o2)cc1	9.6*	5.2%	21.6	?	79.2%	-1.8%
Cc1ccc(C(=O)NC(=S)Nc2cc(-c3nc4ccccc4s3)ccc2C)cc1	65.2*	-16.9%	116.9*	?	82.9%	14.8%
CCc1ccc(C(=O)NCc2ccc(Cl)cc2)cc1	15.0*	1.0%	36.6	21.0%	27.0%	13.1%
COCC(=O)Nc1ccc2c(c1)OCC(=O)N2Cc1ccc(C)cc1	12.0*	-8.5%	22.1	?	?	-4.5%
CN(CC(=O)Nc1ccccc1Cl)C(=O)c1cccc(S(=O)(=O)N2CCN(c3ccc(F)cc3)CC2)c1	58.2*	-27.3%	139.4*	?	-16.4%	-47.3%
CC(C)Cn1c(N)c(C(=O)CSc2ncccn2)c(=O)n(C)c1=O	.	-4.6%	.	2.0%	20.9%	.
O=C(NC(=S)Nc1nc(-c2ccc(Br)cc2)cs1)c1ccco1	0.7	?	25.5	4.4%	29.1%	.
Cc1cccc(C(=O)Nc2ccc(C(=O)OCc3cc(=O)n4c5c(sc4n3)CCCC5)cc2)c1	.	55.0%	.	.	.	.
Cc1ccc(Nc2cc(C)nc(N3CCOCC3)n2)cc1	26.4*	-24.9%	81.4*	24.2%	65.8%	-16.0%
N#Cc1nc(Cc2cccc3ccccc23)oc1NCC1CCCO1 (configuration not stated)	-1.4	-3.2%	-4.4	7.38µM*	.	-48.7%
Cc1cc(C)c(-c2c(O)c3c(n(C)c2=O)CC(C)(C)CC3=O)c(C)c1	-2.7	-11.6%	-4.4	5.86µM*	?	-23.4%
N/C(=N\OC(=O)Cc1ccccc1)c1ccncc1	1.5	0.0%	31.6	-5.7%	2.1%	-1.5%
Cc1ccc(NC(=O)c2sc3nc(C)cc(C)c3c2N)cc1	50.8*	-6.6%	124.9*	0.1%	214.5%	-6.4%
COc1ccc2nc(N/C(N)=N/C(=S)Nc3ccc(C)c(C)c3)nc(C)c2c1	3.3	0.8%	-8.6	?	2.5%	?
O=C1NC2CCc3nc4ccccc4c(=O)n3C2=Nc2ccccc21 (configuration not stated)	-2.1	-22.2%	9.4	11.7µM*	28.1%	1.6%
CCOc1cc(C2C3=C(CCCC3=O)N(CC(=O)O)C3=C2C(=O)CCC3)ccc1OC	-1.2	89.1µM*	-9.5	20.2%	-4.9%	8.2%
O=C(CCN1CCN(S(=O)(=O)c2ccc(F)cc2)CC1)Nc1ccccc1F	-1.6	-11.4%	-1.6	-5.3%	5.7%	-17.3%
COc1ccc2ccccc2c1/C=N/NC(=S)Nc1cc(S(=O)(=O)N2CCOCC2)ccc1N1CCOCC1	-1.9	-0.7%	-5.6	1.65µM*	5.22µM*	?
COc1cc(-c2nnc(SCC(=O)Oc3ccc(C)cc3C)o2)cc(OC)c1OC	.	1.9%	.	.	.	.
